“And” between values parts separate entries of the source, which are not always exact repeats. Equal entries are not always repeated. The panel holds about 79,000 compounds, 15% with a hit somewhere; the sample as a whole holds those more often. More than one record can exist for a structure, and the calls need not agree. The source made the active and inactive calls. Cut-off read from the data, not from the text of the source: active = growth inhibition above about 70%; inactive = the rest.

Test [1] is described as follows: NCI Yeast Anticancer Drug Screen. Data for the rad50 strain (AID 155).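 Note: 0% = growth of vehicle-only cultures of the same strain.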 Particulars: S. cerevisiae rad50 strain growth inhibition, stronger effect = higher value. The procedure, abridged:
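A DNA repair-deficient yeast mutant serves as the test organism; compound-induced growth inhibition is calculated against vehicle-treated cells.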

Test [2] in a line: NCI Yeast Anticancer Drug Screen. Data for the mec2-1 strain (AID 157). Particulars: S. cerevisiae mec2-1 strain, stronger effect = higher value. The procedure, abridged:
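Each compound was tested on mec2-1 yeast, a strain altered in DNA damage repair or cell cycle control. Growth inhibition is reported relative to vehicle.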

Test [3] can be described thus: NCI Yeast Anticancer Drug Screen. Data for the sgs1 mgt1 strain (AID 161).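 Note: 0% = growth of cultures given vehicle only.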 Particulars: S. cerevisiae sgs1 mgt1 strain, stronger effect = higher value. The procedure, abridged: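 Test agents were incubated with a DNA-repair-mutant yeast strain. Growth was then read and compared against vehicle-treated controls.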
Test [4] in a line: NCI Yeast Anticancer Drug Screen. Data for the cln2 rad14 strain (AID 165).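 Note: 0% = growth equal to vehicle treated cultures.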 The note with it: S. cerevisiae cln2 rad14 strain, stronger effect = higher value. An outline of the steps:
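Test compounds were added to cln2 rad14 yeast cultures; inhibition of growth was then determined by comparison with vehicle treatment.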

Test [5] is described as follows: NCI Yeast Anticancer Drug Screen. Data for the bub3 strain (AID 167). The note with it: S. cerevisiae bub3 mutant strain, stronger effect = higher value. The procedure, abridged: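 Inhibition values come from growth of compound-treated mutant yeast normalised to vehicle-treated controls.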
The nature of test [6]: NCI Yeast Anticancer Drug Screen. Data for the mlh1 rad18 strain (AID 175). Particulars: S. cerevisiae mlh1 rad18 strain growth inhibition, stronger effect = higher value. The procedure, abridged:
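Inhibition values reflect reduced growth of mutant yeast versus vehicle-treated controls following compound exposure; the mutations affect DNA damage repair.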

Where [7] appears, read: at 5.0 µM (retest, dose inferred, filed as 0.5).
The mark [8] stands for this setting: at 50.0 µM (retest, dose inferred, filed as 5.0).

As for `C=CCC(O)c1ccc(C(C)C)cc1` (stereo unspecified), the growth inhibition in test [1] (setting [7]) was 3% (inactive); in test [1] (setting [8]) it was 7% (inactive); in test [1] (at 50.0 µM), 18.9% (inactive) and -7.9% (inactive); in test [2] (setting [7]), 1% (inactive); in test [2] (setting [8]) it was -3% (inactive); in test [2] (at 50.0 µM) it was -7.55% (inactive) and -1.05% (inactive). Also, the growth inhibition in test [3] (setting [7]) is -2% (inactive); in test [3] (setting [8]), 1% (inactive); in test [3] (at 50.0 µM), -5.65% (inactive) and 13.1% (inactive); in test [4] (setting [7]), -3% (inactive); in test [4] (setting [8]), 0% (inactive); in test [4] (at 50.0 µM), -5% (inactive) and 16.4% (inactive). Also, the growth inhibition in test [5] (setting [7]) is 10% (inactive); in test [5] (setting [8]) it was 16% (inactive); in test [5] (at 50.0 µM) it was -2.85% (inactive) and -2.2% (inactive); in test [6] (setting [7]), 0% (inactive); in test [6] (setting [8]), 7% (inactive); in test [6] (at 50.0 µM), 15.4% (inactive) and -13.9% (inactive).
For the compound `Cc1ccnc2c1c(=O)c1ccccc1n2C`, the growth inhibition is 0% (inactive) in test [1] (setting [7]); 86% (active) in test [1] (setting [8]); 79.1% (active) in test [1] (at 50.0 µM); 4% (inactive) in test [2] (setting [7]); 28% (inactive) in test [2] (setting [8]); 60.2% (inactive) in test [2] (at 50.0 µM). Moreover, the growth inhibition in test [3] (setting [7]) is -2% (inactive); in test [3] (setting [8]) it was 35% (inactive); in test [3] (at 50.0 µM), 68.9% (inactive); in test [4] (setting [7]), -6% (inactive); in test [4] (setting [8]), -3% (inactive); in test [4] (at 50.0 µM), 46.2% (inactive). The growth inhibition in test [5] (setting [7]) was -1% (inactive); in test [5] (setting [8]), 12% (inactive); in test [5] (at 50.0 µM) it was 71.6% (active); in test [6] (setting [7]) it was 3% (inactive); in test [6] (setting [8]), 55% (inactive); in test [6] (at 50.0 µM), 74.3% (active).
`O=C(c1ccco1)N(C(=S)N1CCN(c2ccccn2)CC1)C1CCCCC1`: the growth inhibition in test [1] (setting [7]) was 5% (inactive); in test [1] (setting [8]), 46% (inactive); in test [1] (at 50.0 µM), 73.3% (active); in test [2] (setting [7]) it was -7% (inactive); in test [2] (setting [8]), 49% (inactive); in test [2] (at 50.0 µM) it was 86.7% (active). In addition, the growth inhibition in test [3] (setting [7]) is 0% (inactive); in test [3] (setting [8]), 76% (active); in test [3] (at 50.0 µM), 84.3% (active); in test [4] (setting [7]), 30% (inactive); in test [4] (setting [8]), 60% (inactive); in test [4] (at 50.0 µM), 71.8% (active). Moreover, the growth inhibition in test [5] (setting [7]) is 0% (inactive); in test [5] (setting [8]) it was 40% (inactive); in test [5] (at 50.0 µM), 79% (active); in test [6] (setting [7]), -14% (inactive); in test [6] (setting [8]), 80% (active); in test [6] (at 50.0 µM), 79.3% (active).
Consider `COC(=O)C1c2cc3c(cc2C(OC2OC(C)C(OC)C(C)(OC)C2OC)CC1(C)O)C(=O)c1c(O)cc2c(c1C3=O)OC1OC2(C)C(O)C([N+](C)(C)[O-])C1O` (stereo unspecified), for which the growth inhibition in test [1] (setting [7]) is 7% (inactive); in test [1] (setting [8]), 65% (inactive); in test [1] (at 50.0 µM), 70.4% (active); in test [2] (setting [7]) it was 3% (inactive); in test [2] (setting [8]), 8% (inactive); in test [2] (at 50.0 µM), 61.4% (inactive). Besides, the growth inhibition in test [3] (setting [7]) is -2% (inactive); in test [3] (setting [8]), 27% (inactive); in test [3] (at 50.0 µM), 65.8% (inactive); in test [4] (setting [7]), 24% (inactive); in test [4] (setting [8]) it was 39% (inactive); in test [4] (at 50.0 µM), 47.6% (inactive). Besides, the growth inhibition is -10% (inactive) in test [5] (setting [7]); 31% (inactive) in test [5] (setting [8]); 74.8% (active) in test [5] (at 50.0 µM); -8% (inactive) in test [6] (setting [7]); 57% (inactive) in test [6] (setting [8]); 54.5% (inactive) in test [6] (at 50.0 µM).
On to `O=C(O)COc1ccc(OCC(=O)O)cc1`, for which the growth inhibition in test [1] (setting [7]) was 3% (inactive); in test [1] (setting [8]), 42% (inactive); in test [1] (at 50.0 µM), -11.4% (inactive) and 55.8% (inactive); in test [2] (setting [7]) it was -3% (inactive); in test [2] (setting [8]), -2% (inactive); in test [2] (at 50.0 µM), -5.05% (inactive) and -20.9% (inactive). In addition, the growth inhibition in test [3] (setting [7]) was -1% (inactive); in test [3] (setting [8]), 1% (inactive); in test [3] (at 50.0 µM), -11.5% (inactive); in test [4] (setting [7]), 1% (inactive); in test [4] (setting [8]), -5% (inactive); in test [4] (at 50.0 µM), -68.3% (inactive). The growth inhibition in test [5] (setting [7]) is 1% (inactive); in test [5] (setting [8]) it was 4% (inactive); in test [5] (at 50.0 µM) it was -4.55% (inactive); in test [6] (setting [7]), -3% (inactive); in test [6] (setting [8]), 1% (inactive); in test [6] (at 50.0 µM) it was 0.9% (inactive) and 18.2% (inactive).
Regarding `COC(=O)C1C(O)C(C)C(O)C(C)C=C(C)C2=C3C(=C(C)C(=O)c4c(O)c(c(C)c(OC(C)=O)c43)NC(=O)C(C)=C/C=C\C(C)C(O)C(C)C1O)OCO2` (stereo unspecified), the growth inhibition in test [1] (setting [7]) is -11% (inactive); in test [1] (setting [8]), -37% (inactive); in test [1] (at 50.0 µM), 53.1% (inactive) and 5.45% (inactive); in test [2] (setting [7]), -14% (inactive); in test [2] (setting [8]), -42% (inactive); in test [2] (at 50.0 µM), 22.1% (inactive) and -8.55% (inactive). Besides, the growth inhibition in test [3] (setting [7]) is -11% (inactive); in test [3] (setting [8]), 89% (active); in test [3] (at 50.0 µM) it was 90.2% (active) and -9.2% (inactive); in test [4] (setting [7]) it was -10% (inactive); in test [4] (setting [8]), 10% (inactive); in test [4] (at 50.0 µM) it was 28.6% (inactive) and 3% (inactive). Besides, the growth inhibition in test [5] (setting [7]) was -31% (inactive); in test [5] (setting [8]), -27% (inactive); in test [5] (at 50.0 µM), 37.9% (inactive) and 8.2% (inactive); in test [6] (setting [7]) it was -36% (inactive); in test [6] (setting [8]), -3% (inactive); in test [6] (at 50.0 µM), 17.6% (inactive) and 8.65% (inactive).
On to `O=C1OC(c2cccnc2)OC(c2ccccc2)=C1C(=O)c1ccccc1` (stereo unspecified), for which the growth inhibition is 5% (inactive) in test [1] (setting [7]); 99% (active) in test [1] (setting [8]); 99.4% (active) in test [1] (at 50.0 µM); 23% (inactive) in test [2] (setting [7]); 99% (active) in test [2] (setting [8]); 99.5% (active) in test [2] (at 50.0 µM). The growth inhibition is 4% (inactive) in test [3] (setting [7]); 98% (active) in test [3] (setting [8]); 99.5% (active) in test [3] (at 50.0 µM); 12% (inactive) in test [4] (setting [7]); 99% (active) in test [4] (setting [8]); 98.7% (active) in test [4] (at 50.0 µM). The growth inhibition in test [5] (setting [7]) was -4% (inactive); in test [5] (setting [8]) it was 99% (active); in test [5] (at 50.0 µM) it was 98.8% (active); in test [6] (setting [7]) it was 33% (inactive); in test [6] (setting [8]), 99% (active); in test [6] (at 50.0 µM), 99.2% (active).

Source of the values: PubChem BioAssay (NCI).
